Measurements from PubChem BioAssay (EPA / NIEHS).
Inconclusive results are not listed. Active and inactive are the calls of the source. The calls were made as follows, unless noted: active = hit-call score of the fitted dose curve at least 0.9, where 1 is the maximum; inconclusive = response in the unintended direction; inactive = score below 0.9.

Columns and labels:
[1] = biological target: PGR (gene 5241) (UniProt P06401); assay: TOX21_PR_BLA_Followup_Antagonist_ratio: Tox21 HEK293 Progesterone Receptor (PR) Antagonism Beta-lactamase Follow-Up Assay, Ratio (AID 2283934)
Chain of PGR (gene 5241) (P06401 whole entry, looked up, the tested form may be a part): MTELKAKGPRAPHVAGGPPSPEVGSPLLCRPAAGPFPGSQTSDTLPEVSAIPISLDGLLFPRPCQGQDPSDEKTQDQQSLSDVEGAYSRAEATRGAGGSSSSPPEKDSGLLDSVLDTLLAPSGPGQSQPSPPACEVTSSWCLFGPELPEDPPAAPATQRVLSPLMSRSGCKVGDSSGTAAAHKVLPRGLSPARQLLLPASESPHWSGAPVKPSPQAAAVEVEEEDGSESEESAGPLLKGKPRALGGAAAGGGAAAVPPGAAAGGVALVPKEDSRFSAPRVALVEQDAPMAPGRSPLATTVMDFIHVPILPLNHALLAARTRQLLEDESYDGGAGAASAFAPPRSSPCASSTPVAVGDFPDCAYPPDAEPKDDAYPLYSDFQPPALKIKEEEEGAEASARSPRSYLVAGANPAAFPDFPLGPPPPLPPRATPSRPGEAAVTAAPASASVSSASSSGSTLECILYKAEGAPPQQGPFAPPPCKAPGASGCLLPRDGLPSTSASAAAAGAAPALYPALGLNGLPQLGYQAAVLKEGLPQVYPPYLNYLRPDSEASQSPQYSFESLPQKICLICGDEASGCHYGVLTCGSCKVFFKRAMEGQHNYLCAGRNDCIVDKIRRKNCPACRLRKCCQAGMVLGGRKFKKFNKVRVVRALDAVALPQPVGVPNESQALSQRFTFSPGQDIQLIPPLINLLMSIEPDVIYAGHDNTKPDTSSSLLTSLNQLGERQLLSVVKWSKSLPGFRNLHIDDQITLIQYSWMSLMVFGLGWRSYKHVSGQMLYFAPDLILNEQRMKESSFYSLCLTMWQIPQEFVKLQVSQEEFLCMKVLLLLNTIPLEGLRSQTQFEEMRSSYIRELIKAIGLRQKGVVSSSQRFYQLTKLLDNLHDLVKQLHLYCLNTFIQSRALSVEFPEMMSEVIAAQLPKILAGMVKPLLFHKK
Procedure, shortened: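 PR-UAS-bla HEK293T cells in medium with 2% charcoal-stripped FBS were treated with compounds plus 1 nM (final) promegestone (R5020) for 16 hr at 37C. LiveBLAzer B/G FRET substrate was then added for 2 h at room temperature; signal is cleaved/uncleaved substrate ratio versus DMSO.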

[2] = biological target: PGR (gene 5241) (UniProt P06401); assay: TOX21_PR_LUC_Followup_Antagonist: Tox21 HEK293 Progesterone Receptor (PR) Antagonism Luciferase Follow-Up Assay (AID 2283938);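 also: curve fitted upward as signal gain over DMSO baseline despite antagonist label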
Procedure, shortened: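 HEK293-PR-A-luc cells, 3,000/well, preincubated 5 h at 37C before compound addition in DMSO; 16 h compound exposure at 37C. ONE-Glo luciferase luminescence read after 30 min at room temperature, fitted relative to DMSO baseline.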

[3] = biological target: Thyroid hormone receptor alpha (Rattus norvegicus) + Thyroid hormone receptor beta (Rattus norvegicus) (UniProt P18113+P63059); assay: TOX21_TR_LUC_GH3_Agonist_Followup: Tox21 GH3 Thyroid Hormone Receptor Agonism Luciferase Follow-Up Assay (AID 2283939)
Chain of Thyroid hormone receptor alpha (Rattus norvegicus) + Thyroid hormone receptor beta (Rattus norvegicus) (P63059 whole entry, looked up): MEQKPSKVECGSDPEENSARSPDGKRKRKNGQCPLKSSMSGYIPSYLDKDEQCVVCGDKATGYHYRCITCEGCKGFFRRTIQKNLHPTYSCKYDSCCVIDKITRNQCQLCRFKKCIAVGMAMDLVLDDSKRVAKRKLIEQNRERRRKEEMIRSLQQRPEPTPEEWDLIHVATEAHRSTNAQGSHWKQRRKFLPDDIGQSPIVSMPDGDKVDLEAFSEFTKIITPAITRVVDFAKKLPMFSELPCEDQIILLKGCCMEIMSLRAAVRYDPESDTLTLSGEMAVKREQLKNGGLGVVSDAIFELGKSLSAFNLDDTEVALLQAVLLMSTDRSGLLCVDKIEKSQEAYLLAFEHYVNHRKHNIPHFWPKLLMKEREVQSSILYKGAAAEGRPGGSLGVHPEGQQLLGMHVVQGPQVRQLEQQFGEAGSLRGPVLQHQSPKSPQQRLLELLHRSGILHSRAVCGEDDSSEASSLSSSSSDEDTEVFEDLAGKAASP
Chain of Thyroid hormone receptor alpha (Rattus norvegicus) + Thyroid hormone receptor beta (Rattus norvegicus) (P18113 whole entry, looked up): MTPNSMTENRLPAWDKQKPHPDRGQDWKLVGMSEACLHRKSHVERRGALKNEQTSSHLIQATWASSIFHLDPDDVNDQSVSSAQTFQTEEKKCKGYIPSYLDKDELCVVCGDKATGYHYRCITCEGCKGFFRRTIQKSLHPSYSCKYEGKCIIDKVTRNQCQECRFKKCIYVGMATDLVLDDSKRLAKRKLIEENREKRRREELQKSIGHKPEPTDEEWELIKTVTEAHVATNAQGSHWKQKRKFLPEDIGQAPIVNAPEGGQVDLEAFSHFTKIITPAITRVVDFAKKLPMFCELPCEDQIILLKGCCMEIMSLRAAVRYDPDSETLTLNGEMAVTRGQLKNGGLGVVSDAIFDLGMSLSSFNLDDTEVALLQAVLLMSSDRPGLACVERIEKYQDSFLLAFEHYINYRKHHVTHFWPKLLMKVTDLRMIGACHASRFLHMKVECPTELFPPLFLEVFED
Procedure, shortened: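 Rat GH3 cells (1,500/well) in serum-free assay medium, treated with 15-point series, 92 uM to 5 nM final, for 24 h at 37C. Luciferase via ONE-Glo luminescence; gain of signal fitted against DMSO, T3 positive control.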

[4] = TOX21_PR_BLA_Followup_Agonist_viability: Viability Assessment in the Tox21 HEK293 Progesterone Receptor (PR) Agonism Beta-lactamase Follow-Up Assay (AID 2283935);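 also: signal loss means lower viability so actives are cytotoxic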
Procedure, shortened: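 PR-UAS-bla HEK293T cells in 2% charcoal-stripped FBS medium, compound added after 6 hr plating, 16 hr at 37C/5% CO2. After bla FRET read, CellTiter-Glo added; luminescence read after 30 min at room temperature; signal loss marks cytotoxicity.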

[5] = TOX21_PR_BLA_Followup_Antagonist_viability: Viability Assessment in the Tox21 HEK293 Progesterone Receptor (PR) Antagonism Beta-lactamase Follow-Up Assay (AID 2283936);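 also: hits lower the luminescence signal meaning cytotoxicity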
Procedure, shortened: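 PR-UAS-bla HEK293T cells (3,000/well, 2% charcoal-stripped FBS) given compound plus R5020 agonist, 16 h at 37C. CellTiter-Glo added after bla read, 30 min at room temperature; luminescence loss indicates cytotoxicity.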

[6] = TOX21_PR_LUC_Followup_Antagonist_viability: Viability Assessment in the Tox21 HEK293 Progesterone Receptor (PR) Antagonism Luciferase Follow-Up Assay (AID 2283940)
Procedure, shortened: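 HEK293-PR-A-luc cells, precultured 5 days in assay medium with 10% charcoal-stripped FBS, were seeded at 3,000 cells/well, treated with compounds in DMSO for 16 h at 37C, and viability was read as cellular ATP by CellTiter-Glo luminescence.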

[7] = CEETOX_H295R_11DCORT_noMTC: CeeTox H295R High-throughput Steroidogenesis Assay for 11-Deoxycortisol (11DCORT), maximum tolerated concentration (MTC) filtered results only (AID 2283911; active = hit-call score of the fitted dose curve at least 0.9, where 1 is the maximum; inactive = score below 0.9); settings: actives raise or lower the signal
Procedure, shortened: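 H295R cells were prestimulated 48 h with 10 uM forskolin, then exposed 48 h to chemical (0.1% DMSO final). 11-Deoxycortisol in the medium was measured by MTBE extraction and HPLC-MS/MS, with bidirectional fitting versus DMSO and no MTC filtering of concentrations.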

[8] = CEETOX_H295R_OHPREG_noMTC: CeeTox H295R High-throughput Steroidogenesis Assay for OH-Pregnenolone (OHPREG), maximum tolerated concentration (MTC) filtered results only (AID 2283912; active = hit-call score of the fitted dose curve at least 0.9, where 1 is the maximum; inactive = score below 0.9); settings: actives raise or lower the signal
Procedure, shortened: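 H295R cells prestimulated 48 h with 10 uM forskolin, then exposed 48 h to compound (0.1% DMSO). 17alpha-hydroxypregnenolone in medium measured by MTBE extraction and HPLC-MS/MS; bidirectional fit vs DMSO, concentrations not MTT/MTC-filtered.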

[9] = CEETOX_H295R_OHPROG_noMTC: CeeTox H295R High-throughput Steroidogenesis Assay for OH-Progesterone (OHPROG), maximum tolerated concentration (MTC) filtered results only (AID 2283914; active = hit-call score of the fitted dose curve at least 0.9, where 1 is the maximum; inactive = score below 0.9); settings: actives raise or lower the signal
Procedure, shortened: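 H295R cells prestimulated 48 h with 10 uM forskolin, then exposed 48 h to chemical (0.1% DMSO final). 17alpha-hydroxyprogesterone in medium quantified by HPLC-MS/MS after MTBE extraction; bidirectional fitting versus DMSO, concentrations not MTC-filtered.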

[10] = CEETOX_H295R_CORTISOL_noMTC: CeeTox H295R High-throughput Steroidogenesis Assay for Cortisol, maximum tolerated concentration (MTC) filtered results only (AID 2283916; active = hit-call score of the fitted dose curve at least 0.9, where 1 is the maximum; inactive = score below 0.9); settings: actives raise or lower the signal
Procedure, shortened: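 H295R human adrenal cells prestimulated 48 h with 10 uM forskolin, then exposed 48 h to chemical in 0.1% DMSO; cortisol in medium quantified by HPLC-MS/MS; bidirectional fit vs DMSO baseline, concentrations not MTT-filtered for MTC.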

[11] = CEETOX_H295R_CORTIC_noMTC: CeeTox H295R High-throughput Steroidogenesis Assay for Corticosterone (CORTIC), maximum tolerated concentration (MTC) filtered results only (AID 2283917; active = hit-call score of the fitted dose curve at least 0.9, where 1 is the maximum; inactive = score below 0.9); settings: actives raise or lower the signal
Procedure, shortened: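 H295R adrenal cells pre-stimulated 48 h with 10 uM forskolin, then exposed 48 h to chemical in 0.1% DMSO; corticosterone in medium quantified by HPLC-MS/MS, fitted bidirectionally versus DMSO without MTT-based concentration filtering.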

[12] = CEETOX_H295R_DOC_noMTC: CeeTox H295R High-throughput Steroidogenesis Assay for DOC, maximum tolerated concentration (MTC) filtered results only (AID 2283918; active = hit-call score of the fitted dose curve at least 0.9, where 1 is the maximum; inactive = score below 0.9); settings: actives raise or lower the signal
Procedure, shortened: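 H295R cells prestimulated 48 h with 10 uM forskolin, then exposed 48 h to chemical in 0.1% DMSO. 11-Deoxycorticosterone in medium measured by MTBE extraction and HPLC-MS/MS; bidirectional fit vs DMSO, no MTC filter.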

[13] = CEETOX_H295R_PROG_noMTC: CeeTox H295R High-throughput Steroidogenesis Assay for Progesterone (PROG), maximum tolerated concentration (MTC) filtered results only (AID 2283920; active = hit-call score of the fitted dose curve at least 0.9, where 1 is the maximum; inactive = score below 0.9); settings: actives raise or lower the signal
Procedure, shortened: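 H295R cells, prestimulated 48 h with 10 uM forskolin, exposed 48 h to chemical in 0.1% DMSO. Medium progesterone quantified by MTBE extraction and HPLC-MS/MS; bidirectional fit versus DMSO, concentrations not MTT-filtered.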

[14] = biological target: PGR (gene 5241) (UniProt P06401); assay: TOX21_PR_BLA_Followup_Agonist_ratio: Tox21 HEK293 Progesterone Receptor (PR) Agonism Beta-lactamase Follow-Up Assay, Ratio (AID 2283933)
Procedure, shortened: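 PR-UAS-bla HEK293T cells (GAL4-UAS beta-lactamase reporter) in medium with 2% charcoal-stripped FBS received compounds after 6 hr at 37C, then incubated 16 hr. LiveBLAzer FRET substrate added, 2 hr room temperature; cleaved/uncleaved (ch2/ch1) ratio fitted upward versus DMSO.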

[15] = biological target: PGR (gene 5241) (UniProt P06401); assay: TOX21_PR_LUC_Followup_Agonist: Tox21 HEK293 Progesterone Receptor (PR) Agonism Luciferase Follow-Up Assay (AID 2283937; active = hit-call score of the fitted dose curve at least 0.9, where 1 is the maximum; inactive = score below 0.9)
Procedure, shortened: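 HEK293-PR-A-luc cells, pre-cultured 5 days in medium with 10% charcoal-stripped FBS, were seeded at 3,000 cells/well, rested 5 h at 37C, then exposed to compounds 16 h at 37C; luciferase read by ONE-Glo luminescence after 30 min.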

[16] = tested on: Sodium/Iodide Symporter (NIS), SLC5A5 (gene 6528); assay: CPHEA_Stoker_NIS_Inhibition_RAIU: CPHEA's Radioactive Iodide Uptake (RAIU) Assay for Sodium/Iodide Symporter (NIS) Inhibition, Stoker and Laws Labs (AID 2283841)
Procedure, shortened: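 Test chemicals, six concentrations from 0.001 to 100uM in 0.5% DMSO, were co-incubated with carrier-free 125I (final 329pM) on hNIS-HEK293T-EPA monolayers in pH 7.4 HEPES-buffered HBSS. Plates stood 2 hours at room temperature, then were washed cold and counted.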

[17] = CPHEA_Stoker_NIS_Cytotoxicity: Cytotoxicity Assessment for CPHEA's Radioactive Iodide Uptake (RAIU) Assay for Sodium/Iodide Symporter (NIS) Inhibition, Stoker and Laws Labs (AID 2283897)
Procedure, shortened: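 Viability in hNIS-HEK293T-EPA cells is scored as a drop in luciferase-detected ATP following 2-hour room-temperature exposure (0.001–100uM; triplicate wells, three cell passages), with DMSO as negative control.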

[18] = CEETOX_H295R_ANDR_noMTC: CeeTox H295R High-throughput Steroidogenesis Assay for Androstenedione (ANDR), maximum tolerated concentration (MTC) filtered results only (AID 2283915; active = hit-call score of the fitted dose curve at least 0.9, where 1 is the maximum; inactive = score below 0.9); settings: actives raise or lower the signal
Procedure, shortened: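 H295R cells, passage 10 or below, prestimulated 48 h with 10 uM forskolin, then exposed 48 h to chemical in 0.1% DMSO. Medium androstenedione extracted with MTBE, quantified by HPLC-MS/MS; concentrations not MTC-filtered; bidirectional fit versus DMSO.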

[19] = CEETOX_H295R_TESTO_noMTC: CeeTox H295R High-throughput Steroidogenesis Assay for Testosterone (TESTO), maximum tolerated concentration (MTC) filtered results only (AID 2283924; active = hit-call score of the fitted dose curve at least 0.9, where 1 is the maximum; inactive = score below 0.9); settings: actives raise or lower the signal
Procedure, shortened: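 H295R cells prestimulated 48 h with 10 uM forskolin, then exposed 48 h to chemicals in 0.1% DMSO final. Testosterone in medium quantified by MTBE extraction and HPLC-MS/MS; bidirectional fit versus DMSO, concentrations […] filtered by MTT-based maximum tolerated concentration.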

SMILES: CC(O)(CS(=O)(=O)c1ccc(F)cc1)C(=O)Nc1ccc(C#N)c(C(F)(F)F)c1 (centres undefined)
- AC50 [1]: 5.64 µM (active)
- AC50 [2]: 6.97 µM (active)

SMILES: c1csc(-c2ccc(-c3cccs3)s2)c1
- outcome [3]: inactive

SMILES: Nc1ccc(-c2ccccc2)cc1
- AC50 [1]: 22.3 µM (active)
- outcome [4]: inactive
- outcome [5]: inactive
- outcome [2]: inactive
- outcome [6]: inactive

SMILES: Cc1cc(Cl)ccc1N
- outcome [7]: inactive
- outcome [8]: inactive
- AC50 [9]: 25.5 µM (active)
- outcome [10]: inactive
- outcome [11]: inactive
- outcome [12]: inactive
- AC50 [13]: 24.1 µM (active)

SMILES: Cc1ccccc1OP(=O)(Oc1ccccc1C)Oc1ccccc1C
- outcome [14]: inactive
- AC50 [1]: 39.9 µM (active)
- outcome [4]: inactive
- outcome [5]: inactive
- outcome [15]: inactive
- outcome [2]: inactive
- outcome [6]: inactive

SMILES: CC1(C)COP(Oc2ccccc2)OC1
- outcome [3]: inactive

SMILES: OC[P+](CO)(CO)CO
- AC50 [7]: 6.54 µM (active)
- AC50 [8]: 6.42 µM (active)
- AC50 [9]: 3.48 µM (active)
- AC50 [10]: 4.63 µM (active)
- AC50 [11]: 3.54 µM (active)
- AC50 [12]: 12.3 µM (active)
- AC50 [13]: 2.5 µM (active)

SMILES: O=S(=O)(Oc1ccc(Cl)cc1)c1ccc(Cl)cc1
- outcome [1]: inactive
- outcome [4]: inactive
- outcome [5]: inactive
- outcome [2]: inactive

SMILES: O=C1c2ccccc2C(=O)C1C(=O)C(c1ccccc1)c1ccc(Cl)cc1 (centres undefined)
- outcome [16]: inactive
- outcome [17]: inactive

SMILES: O=S(=O)(c1ccc(Cl)cc1)c1cc(Cl)c(Cl)cc1Cl
- AC50 [1]: 27.3 µM (active)
- outcome [4]: inactive
- outcome [5]: inactive
- AC50 [2]: 61 µM (active)

SMILES: CCCSP(=S)(OCC)Oc1ccc(Cl)cc1Cl (centres undefined)
- AC50 [1]: 22.6 µM (active)
- outcome [4]: inactive
- outcome [5]: inactive
- AC50 [2]: 24.3 µM (active)

SMILES: CCCSP(=S)(OCC)Oc1ccc(SC)cc1 (centres undefined)
- outcome [16]: inactive
- outcome [17]: inactive
- outcome [1]: inactive
- outcome [4]: inactive
- outcome [5]: inactive
- outcome [2]: inactive

SMILES: CC(C)(C)c1ccccc1O
- outcome [17]: inactive

SMILES: CC(C)CC(C)(c1ccc(O)cc1)c1ccc(O)cc1
- outcome [14]: inactive
- AC50 [1]: 12.7 µM (active)
- outcome [4]: inactive
- outcome [5]: inactive
- outcome [15]: inactive
- AC50 [2]: 12.2 µM (active)
- outcome [6]: inactive

SMILES: CC(C)(C1CCC(O)CC1)C1CCC(O)CC1 (centres undefined)
- outcome [1]: inactive
- outcome [4]: inactive
- outcome [2]: inactive
- outcome [6]: inactive

SMILES: C=CC(Cl)CCl (centres undefined)
- outcome [16]: inactive
- outcome [17]: inactive

SMILES: OC(c1ccc(Cl)cc1)(c1ccc(Cl)cc1)c1cccnc1
- outcome [14]: inactive
- AC50 [1]: 29.3 µM (active)
- outcome [4]: inactive
- outcome [5]: inactive
- outcome [15]: inactive
- AC50 [2]: 62.2 µM (active)
- outcome [6]: inactive

SMILES: CCC[CH2][Sn]([Cl])([Cl])[CH2]CCC
- AC50 [16]: 3.24 µM (active)
- outcome [17]: inactive

SMILES: CCOP(=S)(OCC)Oc1ccc(Cl)cc1Cl
- AC50 [1]: 33.2 µM (active)
- outcome [4]: inactive
- outcome [2]: inactive
- outcome [6]: inactive

SMILES: CC(C)=CC1C(C(=O)OCc2cccc(Oc3ccccc3)c2)C1(C)C (centres undefined)
- outcome [16]: inactive
- outcome [17]: inactive

SMILES: O=C(Cl)OCCOCCOC(=O)Cl
- outcome [3]: inactive

SMILES: O=[N+]([O-])c1ccc(Nc2ccccc2)cc1
- AC50 [1]: 11.4 µM (active)
- outcome [4]: inactive
- outcome [5]: inactive
- AC50 [2]: 12.8 µM (active)
- outcome [6]: inactive

SMILES: c1cc[c]([Sb]([c]2ccccc2)[c]2ccccc2)cc1
- outcome [7]: inactive
- AC50 [8]: 50 µM (active)
- AC50 [9]: 1.53 µM (active)
- AC50 [18]: 27.8 µM (active)
- AC50 [10]: 11.3 µM (active)
- AC50 [11]: 8.85 µM (active)
- outcome [12]: inactive
- AC50 [13]: 10.8 µM (active)
- outcome [19]: inactive
